# This is part of a sample that, as a whole, favours compounds with a hit. Of some 83,000 tested, about 20% had one in any assay.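 Values shown are percent growth following 48 h exposure of cells in 96-well plates to a single concentration of compound; below 10 was considered active.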 Values without a mark were called inactive. Activity calls are given as the source filed them.
# System: KM12 colon
# Assay: NCI-60 one-dose screen, 48 h (100 = growth as untreated, 0 = no growth, -100 = all killed)
# Conditions: 10 µM unless noted
# Procedure: Growth inhibition of the KM12 human tumor cell line is measured as a screen for anti-cancer activity. Cells are grown in 96 well plates and exposed to the test compound for 48 hours. Compounds are tested at a single concentration, which is 10^-5 M for most compounds. The reported endpoint is percent growth (GI% or GIPRCNT), where numbers from 0 - 100% represent growth inhibition, and numbers from -100% - 0 represent cell death. For example, a value of 40 represents 60% growth inhibition. A value of 0 means no net growth occurred over the course of the experiment. A value of -40 indicates 40% of cells at the beginning of the experiment died by the end of the experiment. A value of -100 means all cells are dead at the end of the experiment.
# NCI-60 Human Tumor Cell Lines Screen was performed using the standard one-dose NCI protocol, which is described in more detail at https://dtp.cancer.gov/discovery_development/nci-60/default.htm.
# Compounds with GIPRCNT values below 10 were considered active. Activity score was based on GIPRCNT using the following formula: […]
# Score is 0 for GIPRCNT values of 100 or above, 50 for GIPRCNT values of 0, and 100 for GIPRCNT values of -100.
row,SMILES,growth
1,COc1ccc2ncccc2c1Cc1c(OC)ccc2ncccc12,52.1%
2,COc1ccc2c(c1)CC/C(=C\c1ccc(OCC(=O)Nc3nc4ccccc4s3)cc1)C2=O,108%
3,CC1=C([Se]CC(OC(=O)[C@@H](CSSC(C)(C)C)NC(=O)C(C)(C)C)C(=O)NCCCCCC(=O)OCc2ccccc2)C(=O)c2ccccc2C1=O (stereo not given in full),6.76% (active)
4,COc1ccc(-c2c3c(N)nc(-c4ccncc4)nc3nc3c2c(C)nn3-c2ccccc2)cc1,62.9%
5,Nc1ccc2c(c1)C(=O)c1cc(Cl)c(Cl)cc1-2,92.8%
6,Nc1ncnc2c1CN(Cc1ccccc1)CC2,108%
7,CC(=O)c1ccccc1NC(=O)C(C)(c1ccccc1)c1ccccc1,85%
8,NS(=O)(=O)N(c1cc(C(F)(F)F)cc(C(F)(F)F)c1)C1CCN(Cc2ccc(C(F)(F)F)cc2)CC1,12.9%
9,O=C1c2cccc(NCCN=Cc3ccccc3O)c2C(=O)c2c(NCCN=Cc3ccccc3O)cccc21,6.07% (active)
10,CCOc1cc(/C=C/C(=O)C(C(=O)/C=C/c2ccc(OC(=O)CNc3nc4ccccc4[nH]3)c(OCC)c2)C(=O)CNc2nc3ccccc3[nH]2)ccc1OC(=O)CNc1nc2ccccc2[nH]1,-70.8% (active)
11,Cc1nn(-c2ccccc2)cc1/C=C1\SC(N2CCCCC2)=NC1=O,103%
12,Cc1ccc(-c2csc(N)n2)cc1,106%
13,Oc1c(Cl)cc(Oc2cc(Cl)c(O)c(CN3CCOCC3)c2)cc1CN1CCOCC1,102%
14,CO[C@H]1/C=C/O[C@@]2(C)Oc3c(C)c(O)c4c(O)c(c(/C=N/N5C(C)CN(Cc6ccc(C#N)cc6)CC5C)c(O)c4c3C2=O)NC(=O)/C(C)=C\C=C\[C@H](C)[C@H](O)[C@@H](C)[C@@H](O)[C@@H](C)[C@H](OC(C)=O)[C@@H]1C (stereo not given in full),15.8%
15,CCSc1nc(-c2ccco2)n2nc(-c3ccco3)cc2n1,63.8%
16,COc1cc(/C=C/C(=O)CC(=O)/C=C/c2ccc(OC(=O)CCNC34CC5CC(CC(C5)C3)C4)c(OC)c2)ccc1OC(=O)CCNC12CC3CC(CC(C3)C1)C2,5.79% (active)
17,CCCCNCCCN(CCCC)CCCNCCCC,107%
18,COc1cc(/C=C2\CN(S(=O)(=O)c3ccc(C)cc3)C/C(=C\c3cc(CN4CCOCC4)c(O)c(OC)c3)C2=O)cc(CN2CCOCC2)c1O,-74.4% (active)
19,N#Cc1c(-c2ccccc2)cc(-c2ccccc2)n(CCCC(=O)O)c1=O,103%
20,COc1cnc2c(c1)C(=O)c1c-2n(CCCN2CCC(O)CC2)c(=O)c2cc(F)ccc12,-6.17% (active)

row,SMILES,growth
1,CCN(CC)c1ccc(N=C2C=CC(=O)C=C2NC(C)=O)cc1,98.6%
2,COc1ccc(C2CC(c3ccc(Nc4ccnc5cc(Cl)ccc45)cc3)=NN2C(C)=O)cc1 (stereo not given),59.3%
3,CCOC(=O)CNC(=O)C1(NC(=O)CNC(=O)OCc2ccccc2)CCCC1,108%
4,C(#Cc1ccccc1C#Cc1ccccn1)c1ccc(OCCCCCCOc2ccc(C#Cc3ccccc3C#Cc3ccccn3)cc2)cc1,37.1%
5,CCN1CCN(c2nc(NNC(=O)Cc3ccccc3)nc(N3CCN(C(c4ccccc4)c4ccccc4)CC3)n2)CC1,59%
6,CCSc1nc(-c2cccs2)n2nc(-c3ccco3)cc2n1,82.5%
7,Nc1nc(Nc2ccccc2SSc2ccccc2Nc2nc(N)nc(C(Cl)(Cl)Cl)n2)nc(C(Cl)(Cl)Cl)n1,43.4%
8,O=C(Nc1ccccc1)P(=O)(O)c1ccccc1,99.8%
9,Nc1nc(NC2CC2)c2ncn(C3C=CC(CO)C3)c2n1 (stereo not given),99.7%
10,CC(=O)[C@H]1CC[C@H]2[C@@H]3C[C@H](C)C4=CC(=O)CC[C@]4(C)[C@H]3C(=O)C[C@]12C,110%
11,O=C(NCCCl)NCCN1c2nc3ccccc3cc2Sc2cc3ccccc3nc21,71.9%
12,CCCCCCCCCCOC(C)=O,113%
13,CC(=O)Nc1cc(C(c2ccccc2)c2ccccc2)cc(C(c2ccccc2)c2ccccc2)c1C,50.5%
14,N#CSCC1CC(O)(c2ccccc2)C(c2ccccc2)C(c2ccc(Cl)cc2)O1 (stereo not given),-96% (active)
15,O=C(c1ccc(Cl)cc1)c1ccc(Cl)cc1,110%
16,COc1cc(NC(=O)NCc2ccco2)ccc1-c1ccc(NC(=O)NCc2ccco2)cc1OC,47.8%
17,CC(=O)N1N=C(c2ccc(Nc3nc(NCCO)nc(NCCO)n3)cc2)CC1c1ccc(Cl)cc1 (stereo not given),100%
18,COc1ccc(-c2cc(-c3cccnc3)nc(S(=O)(=O)CC(=O)Nc3ccc(C)cc3)c2C#N)cc1OC,95.9%
19,COc1ccc(Oc2ccccc2NC(=O)CNC(=O)c2cccc3ccccc23)cc1,26.5% [5 µM]
20,O=C(COc1ccc(/C=C2\Oc3ccc4ccccc4c3C2=O)cc1)c1ccc([N+](=O)[O-])cc1,93.5%
